# Compound activity (PubChem)
# In the library only some 9.4% were active in any assay of this set; here they are far more common.
# IMPase Li inh: qHTS Assay for Identifying the Cell-Membrane Permeable IMPase Inhibitors: Potentiation with Lithium. CHO-M1 cells, IP1 TR-FRET (IP-One), carbachol + lithium. Potency, µM (highest dose often 59.4 µM), for the others: at the top dose activity, negative = IMPase inhibition, hits mostly inhibitors. hit rate 0.35% among 210,000. AID 1457, 2008;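 further: IP1 builds up when IMPase is blocked and the TR-FRET signal falls; potency means the concentration at half of the fitted maximal effect; plate controls were basal vehicle for no effect and high inhibitor control for full effect; nearly all actives have a fitted effect of over 50% in size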
#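 Concentration–response in CHO-M1 cells, lithium-potentiated; 30 min at 37C. IP1 detected by competitive TR-FRET after 10 min lysis at RT. Hill-fitted AC50.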
# HPGD block: qHTS Assay for Inhibitors of HPGD (15-Hydroxyprostaglandin Dehydrogenase); 15-hydroxyprostaglandin dehydrogenase [NAD(+)] (Homo sapiens), P15428; purified HPGD, NADH fluorescence kinetic, PGE2 substrate; Potency, µM, without a hit: at the highest dose activity change, negative = inhibition, actives largely listed as inhibitors; hit rate 4.3% among 150,000; AID 894, 2007; active means well fitted inhibition curve with a large enough effect, not every such curve was filed as active; inconclusive means small, poorly fitted or top-dose-only effect, or another doubt; inactive means no such curve, though single readings can be large or run the other way; further: potency means the concentration at half of the fitted maximal effect; on the % scale 0 is the no-effect control and ±100 the full control effect
# Target sequence (P15428 whole entry, looked up): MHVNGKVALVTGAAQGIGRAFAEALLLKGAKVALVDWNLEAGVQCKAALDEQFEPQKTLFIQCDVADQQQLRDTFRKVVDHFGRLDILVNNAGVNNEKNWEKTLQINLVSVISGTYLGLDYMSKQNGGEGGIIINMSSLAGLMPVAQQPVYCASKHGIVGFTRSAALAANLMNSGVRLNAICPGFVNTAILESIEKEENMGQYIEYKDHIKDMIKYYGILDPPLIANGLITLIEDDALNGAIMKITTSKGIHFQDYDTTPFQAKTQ
#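 20 nM HPGD preincubated 15 min at room temperature with compound in 50 mM Tris-HCl pH 8, 0.01% Tween 20. Started with 1 mM NAD+ and 30 uM prostaglandin E2; NADH fluorescence (360/450 nm) read 5 times over 30-s intervals, last minus first.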
# HttQ103 aggreg: qHTS Multiplex Assay to Identify Dual Action Probes in a Cell Model of Huntington: Aggregate Formation (GFP); PC12 HttQ103-GFP aggregates, Acumen cytometry, 40 h; Potency, µM (titrated, usually from 46.1 µM), for the others: top-dose activity change, negative = inhibition, actives largely listed as inhibitors; hit rate 1.1% among 220,000; AID 1688, 2009; further: potency means the concentration at half of the fitted maximal effect; on the % scale 0 is the no-effect control and ±100 the full control effect; nearly all actives have a fitted effect of over 60% in size
#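 Compounds (qHTS titration) were added to PC12 cells expressing an ecdysone-driven HTT exon 1 Q103–GFP fusion after induction with 100 nM tebufenozide. Aggregate formation was measured as GFP objects in cell lysates.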
# IMPase cell inh: qHTS Assay for Identifying the Cell-Membrane Permeable IMPase Inhibitors. 120,000 tested, under 10 active. Inositol monophosphatase 1 (Rattus norvegicus), P97697. inhibition (IP1 accumulation), % at 46.1 µM. CHO-M1 cells, IP1 accumulation, HTRF TR-FRET ratio. AID 901, 2007; active means well fitted curve in the direction sought with a large enough effect in the signal ratio, not every such curve was filed as active; inconclusive means small, poorly fitted or top-dose-only effect, or a change in a side signal; inactive means no such curve, though single readings can be large or run the other way; the % refers to the signal ratio;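 further: cells stimulated with carbachol in lithium chloride buffer; plate controls were DMSO basal wells for no effect and reference inhibitor wells for full effect; higher means more IMPase inhibition seen as more IP1 and lower FRET ratio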
# Target sequence (P97697 whole entry, looked up): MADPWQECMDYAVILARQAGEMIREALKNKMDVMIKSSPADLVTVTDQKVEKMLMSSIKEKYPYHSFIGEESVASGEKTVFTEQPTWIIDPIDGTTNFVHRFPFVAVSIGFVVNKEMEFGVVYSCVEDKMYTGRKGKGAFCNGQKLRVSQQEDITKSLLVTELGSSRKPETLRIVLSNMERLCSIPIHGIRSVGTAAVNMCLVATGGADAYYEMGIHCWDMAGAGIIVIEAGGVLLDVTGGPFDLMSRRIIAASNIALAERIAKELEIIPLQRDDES
#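 CHO-M1 cells (CHO stably expressing M1 receptor), compound up to 46 uM final, stimulated with carbachol (50 uM as added) in buffer with 50mM LiCl, pH 7.4, 30 min at 37C. Cytosolic IP1 read by TR-FRET; AC50 from Hill fits.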
# HTT cytoprotect: qHTS Multiplex Assay to Identify Dual Action Probes in a Cell Model of Huntington: Cytoprotection (ATP); PC12 HTT-Q103 induced, cytoprotection, ATP luminescence, 40 h; Potency, µM (highest dose often 56.4 µM), without a hit: cytoprotection (ATP increase), usual class: activators; hit rate 0.14% among 230,000; AID 1471, 2008; further: potency means the concentration at half of the fitted maximal effect; % of control where 0% means no effect; nearly all actives have a fitted effect of over 45% in size
#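 Huntington model: PC12 line, ecdysone-inducible HTTQ103 exon1–GFP, tebufenozide 100 nM. Test articles in a dose series. Endpoint luminescence from cellular ATP.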
# ALDH1A1 inh: qHTS Assay for Inhibitors of Aldehyde Dehydrogenase 1 (ALDH1A1); hit rate 7.3% among 220,000; Purified ALDH1A1, NADH fluorescence, propionaldehyde substrate; Potency, µM (highest dose often 75.3 µM), for inactives: at the highest dose activity, negative = inhibition, hits mostly inhibitors; active means well fitted inhibition curve with a large enough effect, not every such curve was filed as active; inconclusive means small, poorly fitted or top-dose-only effect, or another doubt; inactive means no such curve, though single readings can be large or run the other way;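 further: potency means the concentration at half of the fitted maximal effect; plate controls were no enzyme wells and a reference inhibitor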
# * = called active by the depositor; ? = inconclusive; / = no result shown; [ ] = another dose, or the depositor's remark. Unless noted, the call rests on the fitted dose curve; in most records, active means well fitted curve in the direction sought with a large enough effect; inconclusive means small, poorly fitted or top-dose-only effect, or another doubt; inactive means no such curve, though single readings can be large; an effect the other way counts as inactive or inconclusive.
SMILES,IMPase Li inh,HPGD block,HttQ103 aggreg,IMPase cell inh,HTT cytoprotect,ALDH1A1 inh
O=C(c1cnccn1)N1CCC2(CC1)CCN(c1ccncc1)CC2,8%,2%,/,/,2%,10%
CCCc1[nH]nc2c1C(c1cccc(OC)c1)C(C#N)=C(N)O2 (configuration not stated),5%[38.3 µM],-1%,-2%,2,-12%,20µM*
CCOc1cccc(OCCOc2ccc(C(=O)c3ccccc3)cc2)c1,5%,-8%,-9%,/,-6%[0.074 µM],3%
N#Cc1ccccc1OCC(O)CS(=O)(=O)c1ccccc1 (configuration not stated),-5%,/,-14%[9.22 µM],/,-21%,0%
CN(C)S(=O)(=O)c1ccc(C(=O)Nc2nc(-c3cccs3)cs2)cc1,16%[38.3 µM],?,2%,16,-14%,162%
O=C1c2cccnc2C(Nc2ccc(Cl)cc2)N1Cc1cccs1 (configuration not stated),9%,/,-6%,/,-2%,4.5µM*
Cc1c(NC(=O)c2sc3ccccc3c2Cl)cccc1-c1nc2ccccc2o1,/,/,/,-2,/,/
CCOC(=O)c1nn(-c2ccc(OC)cc2)c(=O)c2c(N)scc12,23%[38.3 µM],-26%,-11%,-12[1.84 µM],3%[10 µM],8.9µM*
Cc1cc(CNC(=O)[C@@H]2C[C@H]2[C@@H](NP(=O)(c2ccccc2)c2ccccc2)c2ccccc2)nn1C,11%,-18%,/,/,-52%,-1%
Cc1c(C(=O)OCc2ccccc2)[nH]c2c1C(=O)CC(c1ccco1)C2 (configuration not stated),36%[38.3 µM],-28%,-16%,6,-41%,8.9µM*
Cc1oc2ccc(O)c(CN3CCOCC3)c2c1C(C)O (configuration not stated),21%,-3%,3%,13,0%[1.9 µM],7.1µM*
COc1ccc(NS(=O)(=O)c2cccc(Cl)c2)cc1S(=O)(=O)N1CCCCC1,-5%,-9%,-14%,/,-23%[0.074 µM],16µM*
Cc1nn(-c2ccccc2)c(N)c1C1(O)C(=O)N(C(C)C)c2ccccc21 (configuration not stated),-1%,-2%,6%,/,-14%[10 µM],?
O=C(CCC1CCCCC1)NCc1ccccn1,10%,32µM*,-16%,/,-28%[0.074 µM],4%
C=CCn1c(SCC(=O)N2CCCCC2)nc(O)cc1=O,17%[38.3 µM],0.32µM*,3%,3,3%,7%
CCCCCCSc1nnc(-c2cnn(-c3ccccc3)c2-n2cccc2)n1C,30%[38.3 µM],?,?,-1,2%,7.1µM*
Cc1cccc(C(=O)NC(=S)Nc2ccc(S(=O)(=O)N3CCCCC3)cc2)c1,21%[38.3 µM],-10%,?,7,-33%,8.9µM*
Cc1ccc(O)c(NC2=C(Cl)C(=O)N(Cc3ccccc3)C2=O)c1,22%,/,?,/,23%,2.8µM*
Cc1csc(NC(=O)CSc2nc3sc(C)c(C)c3c(=O)[nH]2)n1,10%[38.3 µM],13µM*,-4%,-4,-13%[10 µM],18µM*
CCc1ccc(NC(=O)C2CC(=O)Nc3ncnn32)cc1 (configuration not stated),0%,-9%,16%,/,-24%[10 µM],25µM*
CN1CCN(NC(=O)CC(C)(C)C)CC1,11%,/,-11%,/,/,0%
CCS(=O)(=O)c1nc(S(=O)(=O)c2ccc(Cl)cc2)c(NCCOC)s1,-5%,/,7%,/,-19%,4.5µM*
Cc1ccc(/C=N/n2c(COc3ccccc3)n[nH]c2=S)s1,9%[38.3 µM],2.2µM*,9%,7,-22%,?
O=C(CN1CCOCC1)N/N=C/c1cc2ccccc2nc1Cl,8%[38.3 µM],?,-2%,11[1.84 µM],-2%[10 µM],?
CC(C)(C)n1nnnc1C(c1cccnc1)N1CCN(c2cccc(C(F)(F)F)c2)CC1 (configuration not stated),11%,-6%,-5%,5,-20%[10 µM],?
SMILES,IMPase Li inh,HPGD block,HttQ103 aggreg,IMPase cell inh,HTT cytoprotect,ALDH1A1 inh
O=C(OCc1cccc(F)c1)c1ccc2c(c1)-c1ccccc1C2=O,24%[38.3 µM],-5%,9%,1,-13%,8%
O=C(Cc1ccccc1)Nc1ccccc1CO,37%[38.3 µM],14µM*,1%,4,-4%,?
COc1ccc2c(c1)O[C@@H](c1ccc3c(c1)OCO3)[C@H](O)C2=O,12%,-6%,/,/,13%,-6%
COc1ccccc1CN1CC[C@@]2(CCCN(C(=O)c3c(C)noc3C)C2)C1,-1%,-14%,/,/,6%,-4%
Cc1cc(S(=O)(=O)Nc2cc3c(cc2Cl)n(C)c(=O)c(=O)n3C)ccc1F,/,/,/,4,/,/
Cc1ccc(-c2nc(N3CCOCC3)sc2C(=O)N2CCCCC2)cc1,-1%,0%,4%,2,-14%[10 µM],7.9µM*
CCN1C(=O)C(O)(CC(=O)c2ccc3c(c2)OCCO3)c2ccccc21 (configuration not stated),-2%[38.3 µM],-16%,2%,1,-14%,?
O=c1c2ccccc2c(C=NC2CCS(=O)(=O)C2)c(O)n1-c1ccccc1 (configuration not stated),?,-11%,-2%,11,-12%[0.074 µM],18µM*
COc1ccccc1N=C1SCC(=O)N1c1ccccc1OC,-2%,?,16%,/,/,20µM*
COc1ccc(NC(=S)Nc2ccc3nsnc3c2)cc1,-11%,-4%,-24%,/,9%[10 µM],22µM*
Cc1noc(C)c1COC(=O)[C@H](C)NS(=O)(=O)c1ccc(Cl)c(Cl)c1,27%[38.3 µM],4%,-10%,7,-21%,5%
O=C(C1CCCCC1)N1CCC(c2nc3c(nnn3Cc3ccccc3Cl)c(=O)[nH]2)CC1,/,/,/,/,11%[10 µM],/
O=C(c1cnn(C(=O)COc2ccccc2F)c1)c1cc(F)ccc1O,/,/,-31%[9.22 µM],/,-14%[10 µM],0.4µM*
CC(C)[C@@H](CC(=O)N[C@@H]1CCCC[C@H]1C(=O)N[C@H](CC(=O)N[C@@H](CCC(=O)O)CC(=O)O)Cc1c[nH]c2ccccc12)NC(=O)C[C@H](Cc1c[nH]c2ccccc12)NC(=O)[C@@H]1CNCC[C@H]1N,13%,-5%,/,/,-10%[1.9 µM],-4%
Cc1cccc(C(=O)N2CCCCCC2)c1,27%[38.3 µM],5µM*,-7%,2,-10%,13%
O=C(OCC(=O)N1CCN(C(=O)c2ccco2)CC1)c1ccccc1,4%,/,-8%,/,-13%,?
